Assay results reported in PubChem BioAssay (NCATS).
Results filed as inconclusive are left out. Calls of active or inactive are those of the source. Calls follow the shape of the dose curve; as a rule, active = well fitted curve in the direction sought with a large enough effect; inconclusive = small, poorly fitted or top-dose-only effect, or another doubt; inactive = no such curve, though single readings can be large; an effect the other way counts as inactive or inconclusive. Peptide text beside a SMILES is read from it.

Assays:
[1] = target: Cellular tumor antigen p53 (Homo sapiens) (UniProt P04637); test: Primary qHTS for small molecule compounds that upregulate eGFP-tagged delta133p53alpha (in N-terminal) cells. (AID 2060322); conditions: NCI-H358 eGFP-delta133p53alpha fluorescence, 24 h; activation: stronger effect = higher value;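 also: cells pre-induced with doxycycline then dosed without doxycycline; 0% = DMSO vehicle and 100% = reference activator; nearly all actives have a fitted effect of over 75% in size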
Summary of the method: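 NCI-H358 cells pre-induced 24 h with 10 ng/ml doxycycline for eGFP-delta133p53alpha, plated dox-free and exposed 24 h at 37C to titrated compounds. Fixed, Hoechst-stained; gated GFP peak intensity by laser scanning cytometry, normalized to DMSO (0%) and 57.5 uM 5-azacytidine (100%).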

[2] = target: Aldehyde dehydrogenase, mitochondrial (Homo sapiens) (UniProt P05091); test: qHTS for Inhibitors of the Aldehyde Dehydrogenase Family (ALDH2) Primary screen (AID 2061308); conditions: ALDH2 enzyme inhibition qHTS, 1536-well; series mostly up to 56 µM;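 also: plate controls were vehicle for no effect and reference inhibitor for full effect; nearly all actives have a fitted effect of over 55% in size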
[3] = target: Retinaldehyde dehydrogenase 3 (Homo sapiens) (UniProt P47895); test: qHTS for Inhibitors of the Aldehyde Dehydrogenase Family (ALDH1A3) Primary screen (AID 2061315); conditions: ALDH inhibition qHTS; series mostly up to 56 µM;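 also: plate controls were DMSO vehicle for no effect and reference inhibitor for full effect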

Chain of Cellular tumor antigen p53 (Homo sapiens) (P04637 whole entry, looked up): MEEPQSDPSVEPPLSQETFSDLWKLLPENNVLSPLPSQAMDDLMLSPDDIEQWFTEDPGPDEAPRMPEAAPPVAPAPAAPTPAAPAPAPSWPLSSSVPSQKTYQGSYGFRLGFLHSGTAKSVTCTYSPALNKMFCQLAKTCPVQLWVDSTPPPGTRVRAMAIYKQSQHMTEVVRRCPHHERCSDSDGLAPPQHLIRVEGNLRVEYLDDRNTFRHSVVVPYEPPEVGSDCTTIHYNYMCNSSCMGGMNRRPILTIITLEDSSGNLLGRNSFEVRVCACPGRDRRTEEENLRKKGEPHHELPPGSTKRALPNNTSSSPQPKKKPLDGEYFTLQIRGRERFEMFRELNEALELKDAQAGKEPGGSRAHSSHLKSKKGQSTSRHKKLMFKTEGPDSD

CCCOc1ccc(S(=O)(=O)N2CCN(CCO)CC2)cc1-c1nc2c(CCC)cn(CC)c2c(=O)[nH]1
inactive: activation [1] -0.893% | Potency [2] | Potency [3]

C=C[C@H]1[C@H](O[C@@H]2O[C@H](CO)[C@@H](O)[C@H](O)[C@H]2O)OC=C(C(=O)OC)[C@H]1CC(=O)O
inactive: activation [1] -12.2% | Potency [2] | Potency [3]

COc1cccc(NC[C@@H](O)Cn2c3ccc(Br)cc3c3cc(Br)ccc32)c1
inactive: activation [1] 29.6% | Potency [2] | Potency [3]

COC(=O)c1cc(OC)cc(OC)c1C(=O)c1c(OC)cc2c(c1O)C1CCCC(C)(O2)O1 (stereo unspecified)
inactive: activation [1] 14.5% | Potency [2] | Potency [3]

CC1=CC(=O)CC2C1(O)CCC(C)C21CC(c2ccoc2)OC1=O (stereo unspecified)
inactive: activation [1] 6.87% | Potency [2] | Potency [3]

O=S(=O)(Nc1ccc(C(O)(C(F)(F)F)C(F)(F)F)cc1)c1cccs1
inactive: activation [1] -12.3% | Potency [2] | Potency [3]

C=C[C@@H]1[C@H](O[C@@H]2O[C@H](CO)[C@@H](O)[C@H](O)[C@H]2O)OC=C(C(=O)O)[C@H]1CCOC(=O)/C=C/c1ccc(O)c(O)c1
inactive: activation [1] -7.63% | Potency [2] | Potency [3]

C[C@H]1O[C@@H](O[C@H]2CC[C@@]3(C)C(CC[C@]4(C)C3CC=C3C5CC(C)(C)CC[C@]5(C(=O)O)CC[C@]34C(=O)O)C2(C)C)[C@H](O)[C@@H](O)[C@@H]1O (stereo partly specified)
inactive: activation [1] -12.2% | Potency [2] | Potency [3]

CC1(C)CC[C@]2(C(=O)O)CC[C@]3(C)C(=CCC4[C@@]5(C)C[C@@H](O)[C@H](O)[C@](C)(CO)C5CC[C@]43C)[C@@H]2[C@@H]1O (stereo partly specified)
inactive: activation [1] 12.5% | Potency [2] | Potency [3]

CC1OC(OC2C(O)C(C(=O)O)OC(OC3CCC4(C)C(CCC5(C)C4C=CC4=C6CC(C)(C)CC(O)C6(C)CCC45C)C3(C)C)C2OC2OCC(O)C(O)C2O)C(O)C(O)C1O (stereo unspecified)
inactive: activation [1] -19.1% | Potency [2] | Potency [3]

OC[C@H]1O[C@@H](OCCc2ccccc2)[C@H](O[C@@H]2OC[C@@H](O)[C@H](O)[C@H]2O)[C@@H](O)[C@@H]1O
inactive: activation [1] -11.5% | Potency [2] | Potency [3]

O=C1N(CC2CCCCN2)CCN1c1ccccc1 (stereo unspecified)
inactive: activation [1] 5.73% | Potency [2] | Potency [3]

C=C1CC[C@@H]2[C@@](C)(CO[C@@H]3O[C@H](CO)C(O)[C@H](O)C3O)[C@H](O)CC[C@@]2(C)[C@@H]1CC/C(C)=C/CO (stereo partly specified)
inactive: activation [1] -5.36% | Potency [2] | Potency [3]

C[C@@H](O)[C@H](N)C(=O)N1CCC[C@H]1C(=O)N1CCC[C@H]1C(=O)N[C@H](C(N)=O)[C@@H](C)O (H-TPPT-NH2)
inactive: activation [1] 1% | activity change, negative = inhibition [2] 5.09% [at 11.2 µM] | activity change, negative = inhibition [3] -29.1% [at 11.2 µM]

CC1(C)CCCC2(C)C1CC(=O)C13CC(CCC12)C(O)(CO)C3 (stereo unspecified)
inactive: activation [1] -7.63% | Potency [2] | Potency [3]

C=C1CCC2(OC1)OC1CC3C4CC=C5CC(O)CC(O[C@@H]6OC[C@@H](O)[C@H](O)[C@H]6O)C5(C)C4CCC3(C)C1(O)C2C (stereo partly specified)
inactive: activation [1] 5.34% | Potency [2] | Potency [3]

CC1CCCC(O)CCC/C=C/c2cc(OS(=O)(=O)O)cc(O)c2C(=O)O1 (stereo unspecified)
inactive: activation [1] -19.8% | Potency [2] | Potency [3]

C=C1C2(C)CC3C4(C)OC(C5OC56C4=CC(=O)OC6(C)C)C3(C)C13C(=O)OC(C)C3(O)C2=O (stereo unspecified)
inactive: activation [1] -9.92% | Potency [2] | Potency [3]

C=C[C@@](C)(CCC=C(C)C)O[C@@H]1O[C@H](CO[C@@H]2OC[C@H](O)[C@H](O)[C@H]2O)[C@@H](O)[C@H](O)[C@H]1O
inactive: activation [1] -11.5% | Potency [2] | Potency [3]

C=C1CC23CC1CCC2C12OC(=O)C(C)(C(O)C(O)C1O)C2C3C(=O)O (stereo unspecified)
inactive: activation [1] 2.68% | Potency [2] | Potency [3]

C/C=C(\C)C(=O)OC[C@H]1O[C@@H](O[C@H]2[C@@H](O[C@H]3O[C@H](COC(=O)/C(C)=C/C)[C@@H](O)[C@H](O)[C@H]3O[C@@H]3O[C@H](CO)[C@@H](O)[C@H](OC(=O)/C(C)=C/C)[C@H]3O)O[C@H](COC(=O)/C(C)=C/C)[C@@H](O)[C@@H]2O)[C@H](O)[C@@H](O)[C@@H]1O
inactive: activation [1] -25.2% | Potency [2] | Potency [3]

CC1(C)CC[C@]2(C(=O)O[C@@H]3O[C@H](CO)[C@@H](O)[C@H](O)[C@H]3O)CC[C@]3(C)C(=CCC4[C@@]5(C)CC[C@H](OC6OC(C(=O)O)C(OC7OC(CO)C(O)C(O)C7O)C(O)C6O)C(C)(C)C5CC[C@]43C)C2C1 (stereo partly specified)
inactive: activation [1] -16.8% | Potency [2] | Potency [3]
